Laboratory results as given in ChEMBL document CHEMBL3988442, “University of Dundee, Small-Polar-MMV Screening Library” (2021).
Out of some 48,000 compounds screened, about 13,000 (27%) showed an effect of 50% or more. The list shows a part of the results.

What follows are molecules tested on Wolbachia pipientis (assay: Anti-Wolbachia Cell-Based Screen). Settings: 5 µM.
Type: functional
Design: scale not given: in the data most compounds retested in dose-response had high values

Row | Compound | Percent Effect [%]
1 | Cc1cc2nc(-c3cn(C4CCNCC4)nn3)[nH]c2cc1C | -3.563
2 | Cc1ccc(-n2cc(C(=O)N3CCCC(n4cccn4)C3)nn2)cc1 (configuration not stated) | 117.4
3 | CCc1noc(CN(C)C(=O)COc2cccc(Cl)c2C)n1 | 4.111
4 | c1ccc(-c2noc3c2CN(CC2CC2)CC3)cc1 | 5.665
5 | CN1Cc2nnc(C3CCOCC3)n2C(Cc2c[nH]cn2)C1 (configuration not stated) | -4.297
6 | CCC[C@H]1CN(CCS(C)(=O)=O)C[C@@H]1NC(=O)c1cccnn1 | 3.679
7 | CCNC(=O)CN(CC)C(=O)Cc1csc(C(C)C)n1 | 11.15
8 | COc1ccc(-c2noc(C(N)CCSC)n2)cc1 (configuration not stated) | 92.78
9 | CS(=O)(=O)N1C[C@@H]2CCN(C(=O)c3ccco3)[C@@H]2C1 | -6.962
10 | CCN(CC)CC(=O)N1CCN(CCCc2ccncc2)CC1 | 2.413
11 | COCC(=O)N1CCCN(Cc2c(C)nc3ccc(Cl)cn23)CC1 | -0.9556
12 | COc1c(CNC2CCN(C(=O)C(C)C)CC2)c(C(C)C)nn1C | 121.5
13 | Cn1cc(CN2C[C@@H](F)[C@@H](OCc3nc4cnccc4[nH]3)C2)cn1 | -2.303
14 | Cc1ccc(CN2CCN(c3ncnc4[nH]cnc34)CC2CCO)cc1 (configuration not stated) | -6.275
15 | Cc1ccccc1N1CCN(C(=O)c2cnc(C3CC3)nc2)C(C)C1 (configuration not stated) | -6.259
16 | Cc1cc2cc(C(=O)N[C@@H]3CC[C@@H](N4CCCC4)[C@@H]3O)ccc2o1 | 117.2
17 | Cc1cnn(Cc2cc(F)ccc2F)c1NC(=O)CNC(=O)C1CC1 | -28.4
18 | O=C(O)C(F)(F)F.O=C(c1ccsc1)N1CCC2(CCN(Cc3ccccn3)C2=O)C1 (configuration not stated) | 124
19 | CC(C)N1CCc2c(C(=O)N3CCOCC3)nn(C)c2C1.O=C(O)C(F)(F)F | 113.7
20 | O=C(c1ccco1)N1CCC2(CC1)C(=O)NCCN2CC1CC1 | 0.967
21 | CN(C)c1ccc(CNC(=O)NCCc2cccs2)cn1 | 93.45
22 | O=C1COC[C@H]([C@H](O)c2ccc(NC(=O)c3cccnc3)cc2)N1 | -8.221

Row | Compound | Percent Effect [%]
23 | Cn1cc(C[C@H]2[C@H](O)CCN2C(=O)C2CCOCC2)cn1 | -4.576
24 | COc1cccc(CN2C[C@@H]3CC[C@@](O)(c4ccccn4)[C@@H]3C2)c1OC.O=C(O)CC(O)(CC(=O)O)C(=O)O | 115.9
25 | COCCOCC(=O)Nc1ccc(F)cc1C | 92.33
26 | CCOCC1CN(C(=O)N2CCCC2)Cc2cnn(C)c21 (configuration not stated) | 85.37
27 | CC(=O)Nc1nc(CN2CCOC(Cn3cncn3)C2)cs1 (configuration not stated) | 64.84
28 | CC(=O)N1CCC(c2nccnc2Nc2ncc(C)s2)CC1 | 69.11
29 | CC(Cn1cccn1)NS(=O)(=O)Cc1ccccc1 (configuration not stated) | -19.72
30 | O=C(CCc1ccsc1)N(Cc1ccccn1)C1CC1 | 0.03996
31 | CCCc1cc(C(=O)N(C)Cc2ccc(OC)c3ncccc23)n(C)n1 | -87.89
32 | CCC(CO)N(Cc1cccs1)C(=O)CNS(=O)(=O)c1cccs1 (configuration not stated) | 5.395
33 | Cc1noc(CCCC(=O)Nc2ncccc2Br)n1 | -19.61
34 | Fc1ccc(CN2CCc3ncnc(C4CC4)c3CC2)cc1.O=C(O)C(F)(F)F | 98.26
35 | CCSc1ccc(NC(=O)NC(C)c2c(C)noc2C)cn1 (configuration not stated) | -11.22
36 | CC(NC(=O)CSCC#N)c1cccc(NC(=O)c2ccccc2)c1 (configuration not stated) | 1.227
37 | Cc1nc(CN2CCCC(N(C)Cc3nnc(C4CC4)o3)C2)no1 (configuration not stated) | 6.77
38 | COc1coc(CN2CCCC(CCc3ccccc3C)C2)cc1=O (configuration not stated) | -0.7566
39 | CCc1noc(CN(C)C(=O)c2ccccc2-c2ncn[nH]2)n1 | -19
40 | CCS(=O)(=O)N1C[C@@H]2CN(Cc3cccs3)CCO[C@@H]2C1.O=C(O)C(F)(F)F | 3.582
41 | CN(C)C(=O)CN1CCN(C(=O)C2CSc3ccccc3O2)CC1 (configuration not stated) | -6.188
42 | CC(C)(C)c1coc([C@@H]2COCCN2Cc2ccccc2)n1 | -6.681
43 | CCC(NC(=O)c1coc(COc2cccc(F)c2F)n1)C(=O)NC (configuration not stated) | -19.24
44 | Cc1cc(C)n2cc(CN3CCCC3Cn3nc(C)nc3C)nc2n1 (configuration not stated) | -6.959

Row | Compound | Percent Effect [%]
45 | Cc1nc(C(C)(C)C)sc1C(=O)NCCn1ccnc1 | 6.238
46 | CN(C)Cc1ccc(NC(=O)c2nccn3ccnc23)cc1 | 4.692
47 | Cc1cnn(CC2CCCCN2C(=O)c2ccc3c(c2)COC3)c1 (configuration not stated) | 117.5
48 | COc1cc(OC)cc(N2CCC(NCc3cccs3)C2=O)c1 (configuration not stated) | -13.31
49 | Cc1cc(Nc2cnccn2)cc(C2CCCN2)n1 (configuration not stated) | 103.5
50 | Cc1nn(C)c(Cl)c1C(=O)NCC(c1ccsc1)N(C)C (configuration not stated) | -1.114
51 | Cc1noc(C)c1NS(=O)(=O)c1cc(C(=O)O)cc(Cl)c1Cl | 3.53
52 | CCN1CCC(NC(=O)N(C)Cc2csc3ccccc23)CC1 | 1.913
53 | CN(C)c1ncc(-c2ccc(NC(=O)[C@@H]3CCCCN3)cc2)cn1 | 109.4
54 | Cc1cnn(CCNCC(O)COc2ccc(C#N)cc2)c1 (configuration not stated) | -2.958
55 | CC(C)c1nc2c(n1C)CCN(CCS(=O)(=O)c1ccccc1)C2 | 16.54
56 | O=C(c1cc(Cl)ccc1F)N1CCCC1Cn1cccn1 (configuration not stated) | 101.1
57 | O=C(CCCOc1ccccc1)N1CCCC1Cn1cccn1 (configuration not stated) | 116.1
58 | O=C(CS(=O)(=O)c1ccc(Cl)cc1)NC1CCCc2ccccc21 (configuration not stated) | 1.396
59 | Cc1cccc(-c2nc(CN3CCc4c(ncn4C)C3)no2)c1 | 5.431
60 | Cc1ccc(C(=O)Nc2cccc3c2C(=O)NC3)c(C)n1 | -2.739
61 | CN(C)CC(=O)N1CCOCC2(C1)CN(c1ccccc1)C(=O)CO2 (configuration not stated) | -12.92
62 | COc1ccc(CN2C[C@H]3CC[C@](O)(c4ccc(C)cn4)[C@H]3C2)c(F)c1.O=C(O)CC(O)(CC(=O)O)C(=O)O | -13.42
63 | CC1c2ncc(Cn3cncn3)n2CCN1C(=O)c1ccccn1 (configuration not stated) | 114.5
64 | OC[C@H]1CN(Cc2c(Cl)cncc2Cl)C[C@H]1CN1CCCC1 | -2.945
65 | C[C@@H]1CN(C(=O)CCCN2CCCC2)CC[C@@]1(O)C1CCOCC1 | -4.515
66 | CN(Cc1ccco1)C(=O)CN1C(=O)c2ccccc2C1=O | 72.08

Row | Compound | Percent Effect [%]
67 | Cc1cccc(C(=O)NC(C(=O)NCc2ccc(O)nc2)C(C)C)c1 (configuration not stated) | 103
68 | Cn1cc(C(=O)N(Cc2ccco2)Cc2cccs2)ccc1=O | -5.076
69 | CN(c1cccnn1)[C@@H]1CC[C@@H]2CN(Cc3ccccc3C(=O)O)C[C@@H]21 | 106.4
70 | COc1cc(CNC(C)c2nnc3n2CCC3)cc(OC)c1 (configuration not stated) | 10.34
71 | CCc1n[nH]c(C2CN(Cc3csc(C4CCCC4)n3)CCO2)n1 (configuration not stated) | 5.778
72 | c1ccc(Cn2cncn2)c(CNCC2CNc3ccnn3C2)c1 (configuration not stated) | 4.151
73 | CCCn1cc(C(=O)NC(CC(=O)O)c2ccccc2F)c(C)n1 (configuration not stated) | -6.071
74 | Cc1cnc(C(=O)N2CCC(C(=O)c3cc(F)ccc3F)CC2)cn1 | 134
75 | Cc1noc(C2CCN(CC(=O)N3CCNC(=O)C3)CC2)n1 | -10.42
76 | O=C(c1ccc(OCC2CC2)nc1)N1CCCC(n2ccnc2)C1 (configuration not stated) | -1.875
77 | CNS(=O)(=O)c1ccc(CNC(=O)c2cccc(C)n2)cc1 | 84.72
78 | COc1cccc(S(=O)(=O)Cc2noc(CC(C)C)n2)c1 | -0.9778
79 | CCn1nc(CC(C)C)cc1C(=O)N1CCCOC(CN2CCCC2)C1 (configuration not stated) | 12.35
80 | Cc1nc(CN2CCCC(NCCOc3ccccc3)C2)no1 (configuration not stated) | -9.342
81 | COC(=O)c1ccoc1CN(C)CC(=O)N(C)C | 115.3
82 | CC(=O)c1ccc(CN2CC(Oc3ccccc3C)C2)cc1 | 1.561
83 | Cc1cccc(C2(NCCCS(C)(=O)=O)CCCC2)c1 | -2.725
84 | O=C(COCC1CC1)N1CCSCC1 | -4.058
85 | O=C(O)C(F)(F)F.c1nc2c(c(-c3ccsc3)n1)CCN(Cc1ccoc1)CC2 | -2.066
86 | CCS(=O)(=O)N1CCC(c2nccn2Cc2ccncc2)CC1 | 17.72
87 | CCS(=O)(=O)N(C)C1CCN(Cn2ccc(-c3ccc(F)cc3)n2)CC1 | 1.424
88 | N#Cc1ccc(OC2CCN(C(=O)COCC3CCCO3)CC2)cc1 (configuration not stated) | -13.18

Row | Compound | Percent Effect [%]
89 | CNc1nc(C(=O)N2CCN(c3ccc(Cl)c(Cl)c3)CC2)cs1 | 91.42
90 | O=C(CCc1ccccc1)Nc1ncccc1OC(F)F | -7.341
91 | Cc1ccc(C)c2c(O)cc(CNCC(N)=O)nc12 | -7.963
92 | O=c1cc(-c2ccncc2)nc(-c2ccc(CN3CC[C@@H](O)C3)cc2)[nH]1 | 1.525
93 | CCOc1cccc(CNc2ccccc2C(=O)OC)c1O | 0.1063
94 | CSCCCN1CCn2nc(CNC(C)=O)cc2C1 | -21.5
95 | O=C(Nc1cccnc1)Nc1ccn(CC(F)F)n1 | -6.683
96 | CCn1ccnc1CN1CCC(N(C)Cc2ncc(C)o2)C1 (configuration not stated) | -2.074
97 | COCCNC(=O)NCCS(=O)(=O)N1CCN(c2cccc(C)c2)CC1 | 9.148
98 | CCc1n[nH]c(C2CN(CC(=O)NCCc3ccsc3)CCO2)n1 (configuration not stated) | -8.362
99 | Cc1ccc(-c2noc(CN3CCC(c4ccn[nH]4)CC3)n2)cc1 | -38.16
100 | Cc1cc(N(C)C)nc(N2CCCC2c2cc(C)on2)n1 (configuration not stated) | 41.35
101 | c1ccc(-c2cccc(-c3ccn(CCN4CCCCC4)n3)c2)nc1 | 2.819
102 | COc1ccc(CN2CCNC(=O)CC2)cc1SC(F)(F)F | -6.808
103 | O=C1CCC2(CCCN(C(=O)c3cscn3)C2)CN1CCc1c[nH]cn1 (configuration not stated) | -10.65
104 | Cc1nc(NCCSc2cnn[nH]2)c2cccnc2n1 | 2.11
105 | COC(=O)c1ccc(C(=O)NCC2(O)CCOCC2)cc1 | 130.4
106 | O=C(CCOc1ccccc1F)N1CCOCC1 | 105.4
107 | O=C(NCc1ccc(-c2ccn[nH]2)cc1)N1CCC(N2CCCC2)C1 (configuration not stated) | 1.692
